Test results as given in PubChem BioAssay AID1851 (National Center for Advancing Translational Sciences (NCATS), 2009).
Where “and” joins values, the source holds several entries; their conditions need not be identical. Equal entries are not always repeated. Screen size: about 16,000 compounds; about 4,000 (25%) were called active. Inconclusive results (about 26%) are left out. Calls come from the whole dose curve; as a rule, active = well fitted curve in the direction sought with a large enough effect; inconclusive = small, poorly fitted or top-dose-only effect, or effect the other way; inactive = no such curve, though single readings can be large or run the other way. Not all results are given here. A structure can be active in one record and inactive in another.

Molecular target: Cytochrome P450 2C9 (Homo sapiens) (UniProt P11712)
Sequence (P11712 whole entry, looked up): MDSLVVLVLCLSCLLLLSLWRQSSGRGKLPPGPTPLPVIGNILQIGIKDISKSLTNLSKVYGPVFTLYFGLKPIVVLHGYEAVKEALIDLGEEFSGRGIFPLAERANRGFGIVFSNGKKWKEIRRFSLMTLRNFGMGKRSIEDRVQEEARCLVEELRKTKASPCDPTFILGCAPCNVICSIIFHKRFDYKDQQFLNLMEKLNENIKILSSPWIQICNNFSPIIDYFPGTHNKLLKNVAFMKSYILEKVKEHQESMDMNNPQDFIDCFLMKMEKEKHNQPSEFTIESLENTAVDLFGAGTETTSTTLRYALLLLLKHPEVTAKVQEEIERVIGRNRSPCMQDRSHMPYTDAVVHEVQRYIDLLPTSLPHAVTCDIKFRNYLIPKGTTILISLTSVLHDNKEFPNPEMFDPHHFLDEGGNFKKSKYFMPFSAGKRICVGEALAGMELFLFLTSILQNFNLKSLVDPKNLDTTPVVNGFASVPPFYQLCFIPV
Experiment: Cytochrome panel assay with activity outcomes
Settings: recombinant CYP, pro-luciferin dealkylation, luminescence, p450-cyp2c9; series mostly up to 57.1 µM; activity, negative = inhibition: at the top concentration
% is set by controls: 0 for no effect and ±100 for the full control effect.

Structure (SMILES) | AC50 | activity, negative = inhibition
CC(=O)Nc1ccc([N+](=O)[O-])cn1 |  | 9.45% (inactive)
COC(=O)C(C(=O)OC)C(C[N+](=O)[O-])c1ccc(OC)c(OC)c1 (stereo not given) |  | -6.55% (inactive)
COc1ccccc1-c1ccc2ncnc(NCc3cccnc3)c2c1 |  | -19.3% [at 2.29 µM] (inactive)
Cc1ccc(C(=O)NC(=S)NCC2CCCO2)cc1 (stereo not given) | 7.94 µM (active) | 
Cc1ccc2nc(/C(C#N)=C\c3ccc(OC(=O)c4cccs4)cc3)[nH]c2c1 | 2 µM (active) | 
CCCn1cnc2c(SCC(=O)O)nc(N)nc21 |  | 3.25% [at 11.4 µM] (inactive)
COc1cnc(SCc2ccc(Cl)cc2)nc1Cl | 22.4 µM (active) | 
CN(C)c1ccc(-c2cncnc2Nc2ccccc2)cc1 |  | -6.76% [at 2.29 µM] (inactive)
Cc1cc2c(c(=O)o1)[C@H](O)[C@H]1O[C@@H]1C2=O |  | 10.8% [at 11.4 µM] (inactive)
C[C@]1(c2ccccc2)OC(C(=O)O)=CC1=O |  | 8.89% (inactive)
CN(Cc1ccccc1)c1nc(-c2ccc([N+](=O)[O-])cc2)nc2ccccc12 | 0.501 µM (active) | 
CC12CC(NC(=O)N1c1cccc(C(=O)NCc3ccccc3)c1)c1ccccc1O2 (stereo not given) | 3.98 µM (active) | 
COc1ccc(/C=N/NC(=O)c2ccccc2)cc1CN1CCN(c2ccc(F)cc2)CC1 | 11.2 µM (active) | 
N#CCCn1c(=O)cnc2cnc(Oc3ccccc3)nc21 |  | 9.43% (inactive)
CCC(=O)NC(=S)Nc1ccc(NC(=O)COc2ccc(Cl)cc2Cl)cc1 |  | -19% (inactive)
COc1ccc(-n2c(=O)c(C)nc3cnc(N(C)C)nc32)cc1 | inactive | 
COCC(=O)N1CCC2(CCN(Cc3ccncc3)CC2)CC1 | 0.398 µM (active) | 
CCN1CCN(c2nn3c(=O)c4ccccc4nc3c3ccccc23)CC1 |  | -10.3% (inactive)
N[C@@H](CO)C(=O)O | inactive | 
Cc1cnn(CCC(=O)NNC(=S)Nc2ccc(F)cc2)c1 |  | -25.6% (inactive)
Clc1ccccc1-c1cc(NCc2cccnc2)ncn1 |  | -1% [at 2.29 µM] (inactive)
FC(F)(F)c1cc(CN2CC3(CCNCC3)C2)cc(C(F)(F)F)c1 |  | 17.3% (inactive)
CCOC(=O)c1c(C)nc2c(c1-c1ccccc1)C(=O)CCC2 | 17.8 µM (active) | 
COc1ccccc1OCCOc1ccc(/C=C2/C(=N)N3OC(C)=CC3=NC2=O)cc1OC |  | -12.8% (inactive)
Cn1c[n+](C)cc1/C=N/O | inactive | 
CC(=O)OC[C@@H]1O[C@H](C/C=N\O[C@@H](C)c2cn([C@H](CO)Cc3ccccc3)nn2)C=C[C@@H]1OC(C)=O |  | 8% [at 11.4 µM] (inactive) and -8.02% [at 11.4 µM] (inactive)
CC(C)NC[C@@H](O)COc1ccc(CCOCC2CC2)cc1 | inactive and 631 nM (active) | 
CCOC(=O)c1sc(NC(=O)CSc2nc(C)cc(C)c2C#N)c(C#N)c1C | 1 µM (active) | 

Structure (SMILES) | AC50 | activity, negative = inhibition
COC(=O)c1cc(=O)[nH]c(=O)[nH]1 |  | 3.6% [at 11.4 µM] (inactive)
O=C1COC(c2ccccc2O)=NN1CCCN1CCCC1 |  | 2.77% [at 11.4 µM] (inactive)
COCCNC(=O)CCn1nc(-c2ccc(Cl)cc2)ccc1=O |  | -24.3% (inactive)
c1ccc2sc(SCSc3nc4ccccc4s3)nc2c1 |  | -1.3% [at 11.4 µM] (inactive)
CCC(=O)Nc1ccccc1C(=O)OCC(=O)c1ccccc1 | 0.631 µM (active) | 
Cc1sc(NC(=O)c2ccco2)c(C(c2cccnc2)N2CCCC2)c1C (stereo not given) | 2.51 µM (active) | 
CN1CCCCC1=NCCCn1cnc2c1c(=O)n(C)c(=O)n2C |  | 6.66% (inactive)
CN(C)Cc1cc(Cl)c(O)c(CN(C)C)c1 |  | -9.61% [at 11.4 µM] (inactive)
COC(=O)N1CCC2(CC1)CN(c1ccncc1)C2 |  | 0.0576% (inactive)
CCc1nnc(NC(=O)C2Cc3ccccc3CN2S(=O)(=O)c2ccc(C)cc2)s1 (stereo not given) | 3.98 µM (active) | 
O=C(O)Cc1cc(I)c(Oc2ccc(O)c(I)c2)c(I)c1 | 5.01 µM (active) | 
O=c1n(-c2ccccc2)c(=O)n2n1CC[C@H]1/C(=N\OCc3ccccc3)[C@H]3O[C@@H]3[C@@H](O)[C@@H]12 |  | 25.1% [at 11.4 µM] (inactive)
OCCNc1nc2ccccc2[nH]1 |  | -17.9% (inactive)
CCCC/C=C/C(NC(=O)c1ccc(-c2ccccc2)cc1)c1ccccc1 (stereo not given) |  | 14.5% (inactive)
Cn1c(CN2CCOCC2)nnc1SCc1ccccc1 |  | 0.914% (inactive)
CC1Cc2ccccc2N1C(=O)CN1C(=O)COc2ccccc21 (stereo not given) | 11.2 µM (active) | 
Cc1ccc(C(=O)COC(=O)CNC(=O)C(c2ccccc2)c2ccccc2)cc1[N+](=O)[O-] |  | 4.36% (inactive)
c1cncc(-c2cc(NCc3cccs3)ncn2)c1 |  | -6.08% [at 2.29 µM] (inactive)
[N-]=[N+]=NC[C@@H]1O[C@@H](n2cnc3c(N)ncnc32)[C@@H]2O[C@@H]21 |  | 2.07% [at 11.4 µM] (inactive)
COc1cc(OC)cc(C(=O)NCC(=O)OC2CCOC2=O)c1 (stereo not given) |  | -19.6% (inactive)
O=S(=O)(Nc1ccc(Cc2ccncc2)cc1)c1cccs1 | 0.02 µM (active) | 
COc1cccc(-c2cc(NCc3cnc(C)cn3)ncn2)c1 |  | 6.07% [at 2.29 µM] (inactive)
O=c1c(-c2ccc(F)c(F)c2)nc2cncnc2n1Cc1ccccc1Cl | 5.01 µM (active) | 
C[C@@H](c1ccccc1)N1C(=O)[C@H]2[C@H]3[C@H](O)[C@H](O)C/C(=N/OC[C@@H](O)COCc4ccco4)[C@@H]3CC[C@@H]2C1=O |  | 2.8% [at 11.4 µM] (inactive)
COc1cccc(OC)c1/C(O)=C(\C#N)c1nc2ccccc2[nH]1 | 11.2 µM (active) | 
Cc1noc(C)c1C(=O)N1CCC2(CCN(C(=O)NC(C)C)CC2)CC1 |  | -18.1% (inactive)
COc1ccc(CC(=O)NC(=S)Nc2ccc(S(=O)(=O)NC(C)(C)C)cc2)cc1 | 8.91 µM (active) | 
